The panel holds about 83,000 compounds, 20% with a hit somewhere; the sample as a whole holds those more often.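 Values shown are percent growth following 48 h exposure of cells in 96-well plates to a single concentration of compound; below 10 was considered active.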 Values without a mark were called inactive. The source made the active and inactive calls.
Test system: OVCAR-5 ovarian
Assay: NCI-60 one-dose screen, 48 h (100 = growth as untreated, 0 = no growth, -100 = all killed)
Settings: 10 µM
Method: Growth inhibition of the OVCAR-5 human tumor cell line is measured as a screen for anti-cancer activity. Cells are grown in 96 well plates and exposed to the test compound for 48 hours. Compounds are tested at a single concentration, which is 10^-5 M for most compounds. The reported endpoint is percent growth (GI% or GIPRCNT), where numbers from 0 - 100% represent growth inhibition, and numbers from -100% - 0 represent cell death. For example, a value of 40 represents 60% growth inhibition. A value of 0 means no net growth occurred over the course of the experiment. A value of -40 indicates 40% of cells at the beginning of the experiment died by the end of the experiment. A value of -100 means all cells are dead at the end of the experiment.
NCI-60 Human Tumor Cell Lines Screen was performed using the standard one-dose NCI protocol, which is described in more detail at https://dtp.cancer.gov/discovery_development/nci-60/default.htm.
Compounds with GIPRCNT values below 10 were considered active. Activity score was based on GIPRCNT using the following formula: […]
Score is 0 for GIPRCNT values of 100 or above, 50 for GIPRCNT values of 0, and 100 for GIPRCNT values of -100.

| SMILES | growth |
| --- | --- |
| CCC(OC(=O)CC(C)C)c1ccccc1 (stereo not given) | 104% |
| CCOC(=O)c1ccc(N(C=O)CCC(=O)CCl)cc1 | 4.98% (active) |
| O=c1oc2cc(OS(=O)(=O)C3CC3)ccc2c2c1CCCCCC2 | 100% |
| O=C(Nc1cccc(-c2nc3ccccc3[nH]2)c1)c1cccc(NC(=O)c2ccco2)c1 | 93.8% |
| O=C1/C(=C/c2ccc(O)cc2)Oc2ccc(Cl)cc21 | 106% |
| Fc1ccc2[nH]c3c(NCCCN4CCOCC4)ncnc3c2c1 | 85.6% |
| COc1cccc(C(=O)N(c2ccc(F)c(F)c2)C(C(=O)NC(C)(C)C)c2cc3c(C)cc(C)cc3nc2Cl)c1 (stereo not given) | 86.5% |
| CCOC(=O)Nc1ccc2c(c1)C(=O)N(CCOC)c1ccccc1O2 | 87.9% |
| COc1ccc(-c2ccc(-c3ccc(C(=N)N)c(F)c3)s2)cc1 | -91.7% (active) |
| O=C(CCCC(=O)N/N=C/c1cc(Cl)ccc1O)N/N=C\c1cc(Cl)ccc1O | 67.4% |
| COc1ccc(/C=C2\SC(=S)N(CCCN3CCOCC3)C2=O)c(OC)c1 | 104% |
| Cc1nc2cc(-n3c(-c4ccc(F)cc4)nc4ccccc4c3=O)ccc2n1Cc1ccccc1 | 65.2% |
| CC1=CC2OC34COC3CC(OC(=O)C(F)(F)F)C4(C)C2(C)CC1 (stereo not given) | 101% |
| COc1ccc(C(=O)/C=C/c2cc(-c3ccc4c(c3)OCO4)n[nH]2)cc1OC | 75.9% |
| COc1cc(C(=O)n2nc(N)c3c(C)cc(C)nc32)cc(OC)c1OC | 118% |
| COc1cc(-c2cc(-c3cc(OC)c(OC)c(OC)c3)nc3nc(N)[nH]c(=O)c23)ccc1Oc1ccnc2cc(Cl)ccc12 | 103% |
| CCN(CC)CCOC(=O)c1ccc(N=Nc2ccc(O)c(OC)c2)cc1 | 95.4% |
| S=c1c2ncccc2c(-c2ccccn2)nn1Cc1ccccn1 | 111% |
| COc1cc(-c2nc3ccc(C)cc3[nH]2)ccc1OCc1nnc(-c2ccc(CC(C)C)cc2)o1 | 102% |
| CCCCCCCCCCSC(=N)N (tested in a mixture with another compound) | 101% |

| SMILES | growth |
| --- | --- |
| CCCCCCCCCCCCCC[n+]1ccccc1 | 5.24% (active) |
| CCCCOCC(=O)NC(NP(=O)(N(C)C)N(C)C)C(Cl)(Cl)Cl (stereo not given) | 109% |
| Cc1ccc(C)c(S(=O)(=O)NC2c3ccccc3Oc3ccccc32)c1 | 103% |
| COc1cccc(-c2nnc(COc3ccc(-c4nc5ccc(C)cc5[nH]4)cc3OC)o2)c1 | 103% |
| COc1cc(-c2nc3cc(Cl)c(Cl)cc3[nH]2)ccc1OCC(=O)NN | 98.1% |
| Cc1ccc(-c2cc(-c3cccc(Nc4ccnc5cc(Cl)ccc45)c3)nc3nc(N)[nH]c(=O)c23)cc1 | 108% |
| COc1cc(NS(C)(=O)=O)ccc1Nc1c2ccc(Cl)cc2nc2c(OC)cccc12 | -11.9% (active) |
| O=C(NNC(=O)c1ccncc1)Nc1ccc([N+](=O)[O-])cc1 | 108% |
| COc1cc(C2=Nc3c/c(=C\c4c(O)[nH]c5ccc(Cl)cc45)ccc3=N2)cc(OC)c1OC | 79.6% |
| CCCc1c(C)nc2scc(-c3ccc(Cl)cc3)n2c1=O | 104% |
| CCOC(=O)c1c(C(F)(F)F)n([O-])c2ccc(OC)cc2[n+]1=O | 60.8% |
| N#CCC1CCCC1 | 105% |
| N#Cc1c2c([nH]c(=O)c1C(N)=O)CCCCC2 | 97.2% |
| COc1ccc(C(=O)c2sc3nc(-c4cccs4)ccc3c2N)cc1OC | 82.2% |
| Nc1ncc(-c2ccc(C(F)(F)F)cc2)c(NC2CCCCCC2)n1 | 53% |
| CC(=O)[C@H]1CC[C@H]2[C@@H]3CC[C@@H]4CC=C(C=O)C[C@]4(C)[C@H]3CC[C@]12C | 96.9% |
| COc1ccc(Nc2ccnc(N3CCN(c4ccnc5cc(Cl)ccc45)CC3)n2)cc1 | 9.98% (active) |
| O=C(CCl)N1c2ccccc2Sc2ccc3ccccc3c21 | 21% |
| CCCCc1ccc(NC(=O)N(CCCl)N=O)cc1 | 104% |
| O=C(OCC1OC(n2cc(C(F)(F)F)c(=O)[nH]c2=O)CC1OC(=O)c1ccc([N+](=O)[O-])cc1)c1ccc([N+](=O)[O-])cc1 (stereo not given) | 82.9% |

From PubChem BioAssay (NCI)
